Assay results published in PubChem BioAssay.
Activity calls are given as the source filed them. No rule for the calls is given here.

target: Pantothenate synthetase (Mycobacterium tuberculosis (strain ATCC 25618 / H37Rv)) (UniProt P9WIL5); assay: Recombinant Mtb pantothenate synthetase (PanC) inhibitors, coupled enzyme, confirmatory (AID 375); conditions: coupled enzyme assay; at 10 µM, hits give high values;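 also: 0% = full reaction with vehicle and 100% = no enzyme background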
Sequence (P9WIL5 whole entry, looked up): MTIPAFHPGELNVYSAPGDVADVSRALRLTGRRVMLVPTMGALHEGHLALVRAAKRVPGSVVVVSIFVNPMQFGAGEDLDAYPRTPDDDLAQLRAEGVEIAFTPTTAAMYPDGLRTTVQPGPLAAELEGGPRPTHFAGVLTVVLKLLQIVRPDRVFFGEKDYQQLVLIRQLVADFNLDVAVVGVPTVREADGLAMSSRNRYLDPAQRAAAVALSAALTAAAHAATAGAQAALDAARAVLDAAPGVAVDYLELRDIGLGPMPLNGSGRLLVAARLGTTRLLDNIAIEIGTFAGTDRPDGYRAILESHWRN

SMILES | inhibition
COc1ccc(-c2c3c(=O)n(C)c(=O)n(C)c3cn2-c2cccc(OC)c2)cc1 | 0% (inactive)
COc1ccccc1N1CCN(C(=O)C(Cc2ccccc2)NC(=O)C2CCCCC2)CC1 (stereo not given) | 5% (inactive)
CCCCN(C(=O)c1ccc(Cl)cc1)C1CC2CCC(C1)N2C (stereo not given) | 0% (inactive)
CCOc1cccc(OCCOCCN2CCCC2)c1 | 8% (inactive)
Cc1ccc(S(=O)(=O)C(C#N)c2nc3ccccc3nc2N2CCCCC2)cc1 (stereo not given) | 2% (inactive)
COc1ccc(-n2c(Cc3cccn3C)nnc2SCC(=O)Nc2cccc(OC)c2)cc1 | 2% (inactive)
Cc1nc(-c2cccc(-c3noc(C)n3)c2)no1 | 0% (inactive)
O=C(Nc1cccnc1)c1ccc2c(c1)C(=O)N(Cc1cccnc1)C2=O | 0% (inactive)
CCOc1cc(NC(=O)c2ccccn2)c(OCC)cc1NC(=O)CC(C)C | 11% (inactive)
CC1(C)CC(=O)C2=C(C1)Nc1ccccc1N=C2 | 0% (inactive)
CCC(C)NC(=O)CC1Oc2ccc(C)cc2NC1=O (stereo not given) | 0% (inactive)
COc1ccc(N2CCN(c3oc(COc4ccccc4)nc3C#N)CC2)cc1 | 0% (inactive)
CCCC(=O)Nc1cc(-c2nnc(OC)c3ccccc23)ccc1N1CCOCC1 | 0% (inactive)
Cc1coc2cc3oc(=O)c4c(c3cc12)CCC4 | 11% (inactive)
CC(=O)N1C(=O)c2cccc3cccc(c23)C(=O)N1C(C)=O | 0% (inactive)
O=C(COC(=O)C1CC2C=CC1C2)Nc1ccc2c(c1)OC(F)(F)O2 (stereo not given) | 0% (inactive)
C=CCn1c(C)cc(C(=O)CSc2nc3ccccc3c(=O)[nH]2)c1C | 0% (inactive)
CN1CCN(S(=O)(=O)c2ccc(NC(=O)Nc3cccc(Cl)c3)cc2)CC1 | 1% (inactive)
CCCC(=O)Nc1c2c(nn1-c1ccc(OC)cc1)CS(=O)C2 (stereo not given) | 1% (inactive)
COc1ccc(N2C(=O)C3C4C=CC(C4)C3C2=O)nn1 (stereo not given) | 8% (inactive)

SMILES | inhibition
CC1CCN(S(=O)(=O)c2cccc(C(=O)Nc3ccccn3)c2)CC1 | 0% (inactive)
COc1ccccc1CNC(=O)C1CCN(S(=O)(=O)N2CCCCC2)CC1 | 0% (inactive)
CC(=O)N1CCc2c(sc(NC(=O)c3ccc(S(=O)(=O)N(C)C)cc3)c2C#N)C1 | 0% (inactive)
Cc1noc(C)c1CSc1nnc2n(-c3ccccc3)c(=O)c3ccccc3n12 | 0% (inactive)
CCOc1nc(NCCC2=CCCCC2)nc(N2CCOCC2)n1 | 0% (inactive)
CCOC(=O)C1=C(C)N=C2SCCC(=O)N2C1c1cc(Br)ccc1OC (stereo not given) | 5% (inactive)
COc1cc(S(=O)(=O)N2CCOCC2)ccc1NC(=O)COC(=O)c1ccccn1 | 0% (inactive)
CCC(=O)Nc1ccc(NC(=O)c2ccccn2)cn1 | 0% (inactive)
O=C(COC(=O)c1ccc(S(=O)(=O)Nc2ccccc2)cc1)NCCN1C(=O)CSC1=O | 0% (inactive)
O=C1CCc2cc(S(=O)(=O)N3CCC(C(=O)Nc4nccs4)CC3)ccc2N1 | 4% (inactive)
CCN(C(=O)c1cn(C)c(=O)c2cc(OC)c(OC)cc12)c1ccccc1C | 6% (inactive)
O=C(Cn1nc(-c2ccc3c(c2)OCCO3)ccc1=O)Nc1ccc(N2CCOCC2)cc1 | 0% (inactive)
CCOc1ccc(NC(=O)CC2NCCNC2=O)cc1 (stereo not given) | 9% (inactive)
CCN(CC(=O)NCc1cccs1)C(=O)c1cc(S(=O)(=O)N2CCOCC2)ccc1C | 0% (inactive)
Cc1c(C(=O)Nc2ccncc2)oc2c1C(=O)CC(C)(C)C2 | 5% (inactive)
O=C(c1ccc(Br)o1)N(Cc1ccccc1)c1ccccn1 | 3% (inactive)
NNC(=O)c1ccncc1 | 0% (inactive)
Cc1cc(C)cc(NC(=O)c2nnn(Cc3cc(C)ccc3C)c2N)c1 | 0% (inactive)
CCN(CC)c1ccc(/C=N/n2nnnc2N)c(O)c1 | 6% (inactive)
CCC1Oc2ccc(C)cc2N(CC(=O)N(Cc2cccnc2)Cc2ccc(C)o2)C1=O (stereo not given) | 4% (inactive)
